Measured values from PubChem BioAssay AID624202 (National Center for Advancing Translational Sciences (NCATS), 2012).
Out of some 380,000 compounds screened, about 4,000 (1.1%) were called active. Roughly 3% stayed inconclusive and do not appear here. The sample as a whole holds a higher share of actives than the screen did. A number with no mark means an inactive call. Calls come from the whole dose curve; as a rule, active = well fitted activation curve with a large enough effect; inconclusive = small, poorly fitted or top-dose-only effect; inactive = no such curve, though single readings can be large or run the other way.

Test: qHTS Assay to Identify Small Molecule Activators of BRCA1 Expression; note: nearly all actives have a fitted effect of over 80% in size
Settings: MCF7-BRCA1-FFLuc reporter, luminescence, 48 h; series mostly up to 46.1 µM; activation: at the top concentration
Method in brief: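 Activators of BRCA1 expression were detected as increased firefly luciferase luminescence in engineered MCF7 cells after 48 h compound incubation. Signals were scaled to genistein 10 microM as full activation.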
Potency is the fitted concentration of half-maximal effect.

First: COc1ccccc1CNc1ccc(-c2nc(-c3ccccc3C)no2)cc1[N+](=O)[O-]
Second: CC(Nc1ccc(-c2nc(-c3ccco3)no2)cc1[N+](=O)[O-])c1ccccc1 (stereo not given)
The “activation” value of the first is higher: 3.58% for the first, 0% for the second.

Going from `CCOC(=O)C(Cc1ccccc1)NC(=O)CCc1c(C)nc2c(c(C)nn2-c2ccc(C)c(C)c2)c1C` (stereo not given) to `Cc1ccc(C)c(N2CCN(C(=O)CCc3c(C)nc4c(c3C)c(=O)n(C)c(=O)n4C)CC2)c1`, the “activation” value falls from 1.84% to -8.22%.

`CCS(=O)(=O)N1CCc2cc(C(=O)NCc3ccc(OC)cc3)ccc21` and `CCS(=O)(=O)N1CCc2cc(C(=O)NCc3ccc(C)cc3)ccc21` are the same in “activation” value: 0% for the first, 0% for the second.

First: COc1ccc(CNc2nc(-c3ccc(Cl)cc3)cc(C(F)(F)F)n2)cc1
Second: CC(C)(C)NC(=O)CSc1nc(-c2ccc(F)cc2)cc(C(F)(F)F)n1
The “activation” value of the first is lower: -6.97% for the first, -3.74% for the second.

First: COc1ccc(NC(=O)Cn2c(=O)n(Cc3ccc(C(=O)NCc4ccccc4Cl)cc3)c(=O)c3ccccc32)cc1
Second: COc1ccc(-n2c(=O)c3ccccc3n(Cc3ccccc3Cl)c2=O)cc1
The “activation” value of the first is lower: 7.5% for the first, 13.8% for the second.

Going from `Cc1c(NC(=O)Nc2cccc([N+](=O)[O-])c2)c(=O)n(-c2ccccc2)n1C` to `O=C(CN1CCC(NC(=O)Nc2ccccc2)CC1)Nc1cccc([N+](=O)[O-])c1`, the “activation” value falls from 0% to -1.04%.

First: O=C(CSc1nnc(-c2ccncc2)n1-c1ccccc1)Nc1ccc(Cl)c(Cl)c1
Second: CCN(C(=O)CSc1nnc(-c2ccncc2)o1)c1ccccc1
The “activation” value of the first is lower: -9.9% for the first, 7.95% for the second.

First: CCOc1ccc(CNC(=O)c2ccc3c(c2)nnn3C2CCCC2)cc1
Second: O=C(NCc1ccccc1)C1CCN(S(=O)(=O)c2ccc3[nH]c(=O)ccc3c2)CC1
The “activation” value of the first is higher: 8.43% for the first, -1.38% for the second.

Compared with `CC1CC(C)CN(c2oc(-c3ccc(OCc4ccc(Cl)cc4)cc3)nc2C#N)C1` (stereo not given), `Cc1ccc(-c2noc(CSc3nnc(-c4ccc(Cl)cc4)n3C)n2)cc1` is lower in “activation” value: 7.19% for the first, 3.58% for the second.

First: CCN(CC)C(=O)CSc1nnc(-c2ccc(S(=O)(=O)NCc3ccccc3Cl)cc2)o1
Second: COc1ccc(-c2nnc(SCC(=O)Nc3ccccc3C)o2)cc1OC
The “activation” value of the first is lower: -7.09% for the first, 0% for the second.

Compared with `COc1cccc(NC(=O)CSc2nnc(-c3cccnc3)o2)c1`, `Cc1cccc(NC(=O)Cn2c(=O)n(CCC(C)C)c(=O)c3cccnc32)c1` is higher in “activation” value: -36.4% for the first, -3.64% for the second.

Going from `CCOC(=O)c1cc(OC(=O)c2ccccc2Cl)n(-c2ccccc2)n1` to `O=C(CC(=O)c1cccnc1)c1ccccc1`, the “activation” value falls from 3.87% to -40.2%.

Compared with `CC(C)(C)c1ccc(C(=O)C[n+]2cccc3cc(Cl)ccc32)cc1`, `Cc1cc2ccccc2n1CCNC(=O)c1ccc(F)cc1` is higher in “activation” value: -79% for the first, -31.6% for the second.

Compared with `Cn1cc(S(=O)(=O)N2CCCCCC2)cc1C(=O)N1CCN(c2ccc(F)cc2)CC1`, `Cc1ccc(S(=O)(=O)N2CCCCC2)cc1NC(=O)c1cccnc1` is lower in “activation” value: -2.6% for the first, -7.67% for the second.

First: CCc1ccc(C(=O)CC2(O)C(=O)N(CCc3ccccc3)c3ccc(Br)cc32)cc1 (stereo not given)
Second: CCOc1ccc(S(=O)(=O)N(CC(=O)NCCSCc2ccc(C)cc2)c2ccccc2)cc1
The “activation” value of the first is lower: -66.1% for the first, 19.9% for the second.

Going from `CCN1CC(CN(C)Cc2nc(-c3ccc(Cl)cc3)no2)CC1=O` (stereo not given) to `Cc1ccc(-c2nnc(CN3CCN(C)CC3)o2)cc1`, the “activation” value rises from -7.51% to -2.44%.

Compared with `CC(C)c1ccc2oc(-c3cc(NC(=O)c4cccs4)ccc3Cl)nc2c1`, `COc1ccc(Cl)cc1NC(=O)Cn1c(=O)c2ccccc2n2nncc12` is higher in “activation” value: -45.6% for the first, 1.86% for the second.

Compared with `CC1(C)Cc2ccccc2-c2c[nH]c(=O)n21`, `N#CNC1=NCN(CCc2ccccc2)CN1` is lower in “activation” value: 7.61% for the first, -31% for the second.

First: CCCN1CNC(=S)N(CCc2ccccc2)C1
Second: Cn1c(=O)c2sccc2n2c(CCC(=O)NCc3ccccc3Cl)nnc12
The “activation” value of the first is higher: 7.02% for the first, 0.707% for the second.

First: CCOC(=O)c1c(C)[nH]c(C)c1S(=O)(=O)N1CCC(C(=O)Nc2ccc(C)c(Cl)c2)CC1
Second: Cc1cc(C)c(NC(=O)CN2CCCCCC2)c(C)c1
The “activation” value of the first is lower: -39.2% for the first, 86.6% for the second.

Compared with `C(=Nc1ccc(/C=C/c2ccnc3ccccc23)cc1)Nc1ccc(/C=C/c2ccnc3ccccc23)cc1`, `CCN(CC)c1ccc(/C=C/c2c(C)cnc3ccc(C)cc23)cc1` is lower in “activation” value: -8.64% for the first, -54.5% for the second.

Compared with `COc1cc(OC)c(C(=S)N2CCCC2)cc1OC`, `CC1CCN(C(=S)c2ccc(-c3ccc(Cl)cc3Cl)o2)CC1` is higher in “activation” value: -5.45% for the first, 71.8% for the second.

Going from `O=C(CN1CCCCCC1)Nc1ccc(Br)cc1[N+](=O)[O-]` to `O=C(Nc1nnc(SCc2c(Cl)cccc2Cl)s1)C1CCCO1` (stereo not given), the “activation” value falls from 17.5% to 4.62%.

First: CC1CCN(C2=NC(=O)/C(=C/c3cn[nH]c3-c3ccccc3)S2)CC1
Second: COc1ccc(Cn2c(=O)n(-c3ccccc3C)c(=O)c3c4c(sc32)CN(C(C)=O)CC4)cc1
The “activation” value of the first is higher: 15.9% for the first, -6.11% for the second.

First: Cc1ccc(C)c(C(C)NC(=O)C2CCCO2)c1 (stereo not given)
Second: Cc1ccccc1CSc1nnc(CCCCCNC(=O)OC(C)(C)C)o1
The “activation” value of the first is higher: -7.33% for the first, -22% for the second.

Going from `O=C(NCCC1=CCCCC1)c1ccc2c(c1)N(Cc1ccccc1F)C(=O)c1ccccc1S2(=O)=O` to `Brc1nc2ncnc(NCc3ccco3)c2[nH]1`, the “activation” value rises from -29.5% to 13.2%.

In the case of `CO[C@H]1O[C@@H]2O[C@@]3(C)CC[C@@H]4[C@@H](C)CC[C@@H]([C@H]1C)[C@@]24OO3`, the “activation” value is reported as -9.91%.

In the case of `O=C(Nc1cccc([N+](=O)[O-])c1)N1CCc2ccccc2C1`, the Potency is reported as 10 µM (active).
In the case of `CCN(CC)C(=O)CSc1nnc(-c2cccc(OC)c2)o1`, the Potency is reported as 11.2 µM (active).
For `CC1CCN(Cc2nc(-c3ccc(Cl)cc3)no2)CC1`, the Potency was 8.91 µM (active).
For `c1ccc(CCN2CN=C(Nc3nc4ccccc4o3)NC2)cc1`, the Potency was 7.94 µM (active).
For `C/C(=C\C(=O)c1cccnc1)Nc1ccc(C)c(C)c1`, the Potency was 12.6 µM (active).
In the case of `S=C(c1ccc(-c2ccccc2)o1)N1CCCCC1`, the Potency is reported as 3.98 µM (active).
In the case of `O=C(CN1CCCCCC1)Nc1ccc(Br)cc1Br`, the Potency is reported as 5.62 µM (active).
With `Cc1ccsc1/C=C1\SC(N2CCOCC2)=NC1=O` the Potency was 11.2 µM (active).
In the case of `Cc1cc(C)c2nc(NC(=O)C3CCCO3)sc2c1` (stereo not given), the Potency is reported as 15.8 µM (active).
With `CCCCSc1nnc(-c2ccc(C)cc2)o1` the Potency was 1.78 µM (active).
In the case of `Cc1ccc(-c2nnc(SCc3ccccc3C)o2)cc1`, the Potency is reported as 11.2 µM (active).

In the case of `O=C1N=C(N2CCOCC2)S/C1=C\C=C/c1ccccc1`, the activation is reported as 0.869% [at 1.84 µM, scaled: vehicle 0%, 10 µM genistein 100%].
